Compounds with a hit are over-represented: about 2.8% of the library has one in this group of screens.
POLI inh: DNA polymerase iota (human) inhibition; Q9UNA4; Pol iota fluorescent replication assay, 10 min; Potency, µM (top dose mostly 115 µM), for inactives: at the top dose activity, negative = inhibition, actives largely listed as inhibitors; 390,000 tested, 1% active; further: potency means the concentration at half of the fitted maximal effect
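Pol iota at 10 nM preincubated 15 min with compounds at room temperature; reaction started with fluorescent substrate, 50 nM final. Fluorescence read kinetically at 0 and 10 min; buffer-only wells as negative control.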
POLH inh: blocks human DNA polymerase eta activity; Potency, µM (titrated, usually from 114 µM), without a hit: at the highest dose activity change, negative = inhibition, actives largely listed as inhibitors; AID 588591; 390,000 tested, 1.2% active; recombinant Pol eta, fluorescent DNA replication assay; Q9Y253; further: potency means the concentration at half of the fitted maximal effect; on the % scale 0 is the no-effect control and ±100 the full control effect
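Pol eta at 10 nM preincubated with compounds 15 min at room temperature; reaction started with fluorescent substrate (50 nM final) and read kinetically at 0 and 10 min.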
Pol kappa inh: DNA polymerase kappa (human) inhibition; purified Pol kappa, fluorescent DNA synthesis assay, 10 min; 400,000 tested, 0.53% active; Potency, µM (titrated, usually from 107 µM), for the others: at the highest dose activity, negative = inhibition, actives largely listed as inhibitors; Q9UBT6; further: potency means the concentration at half of the fitted maximal effect; on the % scale 0 is the no-effect control and ±100 the full control effect
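First, compounds were pin-transferred onto 10 nM Pol kappa. After 15 min at room temperature, substrate was added to 50 nM final. Fluorescence was then measured kinetically at 0 and 10 min.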
PI5P4Ka inh: inhibitors of human PI5P4K alpha; P48426; PI5P4Kalpha enzyme, ADP-Glo luminescence, 60 min; active compounds read low; max response, %; 330,000 tested, 1.2% active; AID 652105; active means max response of -50% or lower; inconclusive means between -30% and -50%; inactive means -30% or higher; further: value at the top dose of about 77 µM; on the % scale 0 is the no-effect control and ±100 the full control effect
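Single end-point luminescence (ADP-Glo) quantified ADP from PI5P4Kalpha turnover; ATP 5 microM final, 1 h at RT, 0.1% CHAPS and 0.28 mM EGTA in HEPES pH 7.4.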
Pol beta inh: inhibitors of human DNA polymerase beta | 340,000 tested, 1.3% active | AID 485314 | Pol beta primer extension/strand displacement, fluorescence kinetic | Potency, µM (doses to about 114 µM), inactives show at the highest dose activity change, negative = inhibition, usual class: inhibitors | P06746; further: potency means the concentration at half of the fitted maximal effect; on the % scale 0 is the no-effect control and ±100 the full control effect
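Kinetic readout of DNA synthesis with strand displacement by Pol beta. Compound and 10 nM enzyme sit 15 min at room temperature; 50 nM substrate starts the reaction, read immediately and at 10 min.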
WRN helicase inh: inhibitors of human WRN helicase. Potency, µM (titrated, usually from 114 µM), without a hit: at the highest dose activity change, negative = inhibition, actives largely listed as inhibitors. WRN helicase unwinding, fluorescent forked duplex, kinetic. 360,000 tested, 0.46% active. AID 651768. Q14191; further: potency means the concentration at half of the fitted maximal effect; on the % scale 0 is the no-effect control and ±100 the full control effect; nearly all actives have a fitted effect of over 55% in size
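Enzyme (20 nM final) and test compound sit together 15 min at room temperature before substrate addition. Substrate is a single-forked duplex oligonucleotide (100 nM) labelled with fluorophore and quencher, with 2 mM ATP; helicase unwinding raises red fluorescence, read kinetically.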
ADP-Glo counter: counter-screen for PI5P4K inhibitors: ADP-Glo detection interference, no enzyme; shares compounds with PI5P4Ka inh; ADP-Glo detection counter-screen, luciferase luminescence, no enzyme; Potency, µM (highest dose often 76.9 µM), for the others: top-dose activity change, negative = inhibition, most hits filed as inhibitors; 1,100 tested, under 10 active; AID 743285
* = called active by the depositor; ? = inconclusive; nt = not tested or not shown; [ ] = remark or other dose. Unless noted, the call rests on the fitted dose curve; in most records, active means well fitted curve in the direction sought with a large enough effect; inconclusive means small, poorly fitted or top-dose-only effect, or another doubt; inactive means no such curve, though single readings can be large; an effect the other way counts as inactive or inconclusive.

SMILES	POLI inh	POLH inh	Pol kappa inh	PI5P4Ka inh	Pol beta inh	WRN helicase inh	ADP-Glo counter
Cc1cccc(N=C2NC(=O)/C(=C/c3cccn3C)S2)c1	-15.5%	2.5%	-4.9%	-4.0	22.1%	-3.2%	nt
O=C(Nc1ccc2c(c1)OCCO2)c1ccccc1F	?	-16.7%	-9.5%	-52.1*	-1.2%	-20.1%	-24.1%
O=C(CSc1n[nH]c(-c2cccnc2)n1)OC1CCCCC1	85.6%	-12.5%	-8.8%	-66.0*	-14.9%	-14.4%	-8.1%
O=C(Nc1ccccc1Cl)c1ccc2nccnc2c1	?	?	?	-26.8	36.1%	-2.3%[11.6 µM]	-5.3%
COC(=O)C(C)Sc1snnc1-c1ccccc1 (stereo unspecified)	11.1%	-3.6%	-13.8%	-12.3	2.1%	4.4%	nt
NC(=O)c1ccsc1NC(=O)COC(=O)CNC(=O)c1ccc(F)cc1	?	?	?	-51.3*	nt	-12.0%	1.7%
CC(=O)c1ccc(N2C(=O)N(Cc3cc(C)ccc3C)c3ccccc3S2(=O)=O)cc1	24.2%	-20.5%	4.8%[60.1 µM]	nt	-18.4%	nt	nt
CCOc1ccc(CCN2C(=O)c3ccc(C(=O)O)cc3C2=O)cc1OCC	45.5%	-18.5%	3.6%	?	1.2%	-2.8%	nt
O=C(Nc1ccc(Br)cc1)C1CCCN(C2=NS(=O)(=O)c3ccccc32)C1 (stereo unspecified)	6.4%	-0.2%	-23.1%	-1.2	nt	8.3%	nt
CCCCn1c(SCC(=O)NC2CC2)nc2cc(C(=O)OC)ccc2c1=O	nt	-10.5%	nt	0.0	nt	4.2%	nt
O=C(Oc1ccc(Nc2ncnc3ccccc23)cc1)c1cccnc1	-5.1%	-17.7%	-1.9%	-1.4	1.0%	0.0%	nt
CCc1nnc(NC(=O)c2ccc(S(C)(=O)=O)cc2)s1	28.8%	21.5%	-1.8%	-53.0*	0.6%	2.1%	-1.2%
CCOC(=O)c1c(NC(=O)C2C3C=CC(C3)C2C(=O)O)sc2c1CC(C)CC2 (stereo unspecified)	27.5%	-16.9%	3.2%	-3.1	28.8%	5.4%	nt
CCOc1ccc(NC(=O)COC(=O)c2ccccc2OCC(=O)N(C)C)cc1	23.8%	nt	1.7%	nt	nt	nt	nt
O=C(NCc1cccc(F)c1)Nc1nnc([C@H]2C[C@H](O)[C@@H](CO)O2)s1	nt	nt	nt	-50.4*	nt	2.9%	-1.3%

Assay outcomes deposited in PubChem by National Center for Advancing Translational Sciences (NCATS).
